HCMV inh – qHTS Assay for inhibitors of the human cytomegalovirus (HCMV) | HFF cells, HCMV-luciferase reporter, 72 h; stronger effect = lower value | activity change, negative = inhibition, % at 57.5 µM | 4.5% of 410,000 active; in the data active = activity change below about -60%; inconclusive = no clear call, values can overlap the other calls; inactive = above about -39%
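Screen run at 2 compound doses on HFFs infected with reporter HCMV, MOI 1 PFU/cell. Luciferase activity from cell lysates at 72 h post infection gave inhibition relative to buffer-only and Salinomycin wells.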
Vaccinia mCherry – qHTS for Stage-Specific Inhibitors of Vaccinia Orthopoxvirus: mCherry Reporter Primary qHTS | Vaccinia virus mCherry reporter infection, fluorescence | Potency, µM (series often up to 36.5 µM), actives largely listed as inhibitors | 0.63% of 310,000 active; calls by dose curve; tested in A549 cells; also: nearly all actives have a fitted effect of over 35% in size
TbPYK inhibitor – qHTS of Trypanosoma Brucei Inhibitors | pyruvate kinase (Trypanosoma brucei), Q57TT1 | Potency, µM (titrated, usually from 76.8 µM), most hits filed as inhibitors | TbPYK enzyme, Kinase-Glo Plus ATP luminescence, 45 min | 0.12% of 410,000 active; also: nearly all actives have a fitted effect of over 50% in size
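TbPYK + substrate in 50 mM TEA pH 7.2, 100 mM KCl, 10 mM MgCl2, 0.05% BSA, 0.01% Tween-20; cpd pinned; ADP 130 uM final; 45 min RT; Kinase-Glo Plus 10 min; luminescence endpoint.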
LmPK inh – qHTS Assay for Inhibitors of Leishmania Mexicana Pyruvate Kinase (LmPK) | Q27686 | purified LmPK, Kinase-Glo ATP luminescence, 1 h | Potency, µM (doses to about 57.5 µM), hits mostly inhibitors | 0.37% of 290,000 active | AID 1721, 2009
Target sequence (Q27686 whole entry, looked up): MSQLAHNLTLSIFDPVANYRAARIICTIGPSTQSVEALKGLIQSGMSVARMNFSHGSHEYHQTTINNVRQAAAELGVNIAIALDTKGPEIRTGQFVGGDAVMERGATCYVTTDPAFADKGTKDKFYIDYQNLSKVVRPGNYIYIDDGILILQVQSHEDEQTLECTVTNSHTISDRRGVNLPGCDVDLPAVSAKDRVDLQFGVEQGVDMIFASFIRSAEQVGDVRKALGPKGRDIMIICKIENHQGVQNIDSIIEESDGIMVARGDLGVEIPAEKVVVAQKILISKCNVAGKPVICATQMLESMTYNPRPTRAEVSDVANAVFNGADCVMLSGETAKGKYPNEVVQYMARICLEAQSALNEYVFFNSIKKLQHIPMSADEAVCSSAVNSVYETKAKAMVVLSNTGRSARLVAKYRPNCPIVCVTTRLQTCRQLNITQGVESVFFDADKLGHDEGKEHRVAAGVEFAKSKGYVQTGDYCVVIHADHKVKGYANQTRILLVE
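Pyruvate kinase activity monitored as ATP production (luciferase luminescence). Conditions: 0.1 nM enzyme, 0.5 mM PEP, 0.1 mM ADP, 1 h, RT; normalized against uninhibited and no-enzyme wells.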
VACV Venus inh – qHTS for Stage-Specific Inhibitors of Vaccinia Orthopoxvirus: Venus Reporter Primary qHTS; Vaccinia virus Venus reporter expression, fluorescence; Potency, µM (titrated, usually from 36.5 µM), hits mostly inhibitors; 0.46% of 330,000 active; AID 720580, 2013; calls by dose curve; tested in A549 cells; also: nearly all actives have a fitted effect of over 30% in size
Hits are given with their value; n = inactive; u = inconclusive; x = not tested or not shown; ! = not active in a repeat; [ ] = another dose, or the depositor's remark. Only some compounds are listed: those with a hit (about 5% of all), similar ones and a draw of the others. Unless noted, calls follow the shape of the dose curve; as a rule, active = well fitted curve in the direction sought with a large enough effect; inconclusive = small, poorly fitted or top-dose-only effect, or another doubt; inactive = no such curve, though single readings can be large; an effect the other way counts as inactive or inconclusive.

SMILES | HCMV inh | Vaccinia mCherry | TbPYK inhibitor | LmPK inh | VACV Venus inh
CNC(=O)COc1coc(CN2CCN(c3ccccc3F)CC2)cc1=O | n | n | n | n | n
CC(=O)/C(C#N)=C1\NC(=O)C(Cc2ccc(C)c(C)c2)S1 (stereo unspecified) | -95.4 | 15.8µM | n | n | n
CN(C)C(CNC(=O)CN1C(=O)NC2(CCCC2)C1=O)c1ccccc1 (stereo unspecified) | n | x | n | x | x
CCOc1c(Br)cc(/C=N\NC(=O)c2ccccc2)cc1OC | -63 | n | n | n | n
CCCCc1nn2c(=O)cc(COC(=O)c3cccc(NC(=O)c4cccc(C)c4)c3)nc2s1 | n | n | n | x | n
COc1ccc2nc(C)cc(SCC(=O)N/N=C/c3c(OC)ccc4ccccc34)c2c1 | n | n | n | n | n
CC1CCC(C(C)C)C(OC(=O)C2=C3c4ccccc4S(=O)(=O)N3CC2)C1 (stereo unspecified) | n | n | n | n | n
CCC(=O)c1ccc(OCC(=O)Nc2cc(S(=O)(=O)N3CCCCC3)ccc2N2CCN(CC)CC2)cc1 | n | n | n | x | u
CCc1nc(C)cn1S(=O)(=O)c1ccc(Cl)c(Cl)c1OC | -75 | n[7.34 µM] | n | x | n[7.34 µM]
Cc1ccccc1C1N=C2Oc3ccccc3C=C2C(=O)N1 (stereo unspecified) | n | u | n | x | u
CCOc1cc(N2CCOCC2)c(OCC)cc1NC(=O)CN1CCc2ccccc2C1 | n | x | n | n | u
Cc1ccc2c(c1)C1C3CCC(C3)C1S(=O)N2 (stereo unspecified) | n | u | n | n | n
CCc1ccc(NC(=O)Nc2cnccn2)cc1 | n | x | n | n | x
COc1cc2c(cc1OC)C(C)N(C(=O)c1cccc([N+](=O)[O-])c1)CC2 (stereo unspecified) | -74 | n | n | n | n
COc1ccc(NC(=O)C2(C)Cc3c(-c4ccc5c(c4)OCO5)ccnc3O2)cc1 (stereo unspecified) | -61.5 | n | n | x | u
CCCCCCc1cc2cc(C(=O)OCC)c(=O)oc2cc1O | n | x | n | n | x
CCN1/C(=C/c2ccc3cc(C)ccc3[n+]2CC)Sc2cc(C)ccc21 | -100 | x | n | n | x
COc1ccccc1/C=C/C(=O)OCC(=O)Nc1c(F)cccc1F | n | n | n | n | n
CCn1c(CNc2ccc(Cl)cc2)nnc1SCCN1CCCCC1 | -106 | x | n | n | n
Nc1cc(Cl)nc(N/N=C/c2c(O)ccc3ccccc23)n1 | -71 | 28µM | n | n | u
Cc1ccc(C)c(S(=O)(=O)N2CCCC2CNC(=O)C(=O)NCCN2CCOCC2)c1 (stereo unspecified) | n | n | n | x | n
COc1ccc(NC(=O)C2(C)Cc3c(-c4ccc(NC(C)=O)cc4)ccnc3O2)cn1 (stereo unspecified) | n | n | n | x | n
COc1cc2c(cc1OC)CN(Cc1cc(=O)n3c(-c4ccccc4)csc3n1)CC2 | -73 | u | n | n | n
COc1ccc(-c2cnc(N)nc2-c2ccc(OCc3ccccc3)cc2O)cc1 | n | u | n | n | u
CCOC(=O)c1ccc(NC(=O)c2nc(S(=O)(=O)Cc3ccccc3)ncc2Cl)cc1 | -99 | u | n | n | u
SMILES | HCMV inh | Vaccinia mCherry | TbPYK inhibitor | LmPK inh | VACV Venus inh
CSC(=NC#N)N1CCN(c2cccc(Cl)c2)CC1 | -67.1 | u | n | n | n
C=CC(=O)Nc1ccc(Nc2nc(NC3CCC(N(C)C)CC3)nc3c2ncn3C(C)C)cc1 (stereo unspecified) | x | u | n | x | 1.1µM
O=C(NCCCN1CCOCC1)c1ccc(Cl)c(S(=O)(=O)N2CCCCCC2)c1 | -81 | x | x | n | x
COc1ccc2c(c1)c(CC(=O)Nc1nnc(C3CC3)s1)c(C)n2C(=O)c1ccc(Cl)cc1 | -75.8 | u | n | n | n
CC1CCCN(c2c([N+](=O)[O-])cc(C(=O)O)cc2[N+](=O)[O-])C1 (stereo unspecified) | -101 | n | n | n | n
CC(=O)/C(=C/Nc1ccc(Oc2ccccc2)cc1)c1ccccc1 | -76.8 | n | n | n | n
COCCCNC(=S)N1CCN(Cc2ccc3c(c2)OCO3)CC1 | -102.7 | x | n | n | x
Cc1ccc(Cl)cc1-c1cc(C(=O)N2CCc3ccccc3C2)[nH]n1 | -98 | n | n | x | n
COc1ccc(-c2c[n+]3c(n2-c2c(C)n(C)n(-c4ccccc4)c2=O)CCCCC3)cc1 | n | n | n | n | n
Cc1ccc(OC(C)C(=O)Nc2ccc(C)c(S(=O)(=O)Nc3ccc(C)cc3C)c2)cc1 (stereo unspecified) | n | u | n | n | u
CCOC(=O)Nc1nnc(-c2ccccc2OC)s1 | u | x | n | n | n
O=C(CCC(=O)OCCOc1ccccc1)OCCOc1ccccc1 | -97.9 | n | n | x | n
Cc1cccc(-n2c(SCC(=O)N3CC(=O)Nc4ccccc43)nc3ccccc3c2=O)c1C | -64 | n | n | n | n
COCc1ccc(C(=O)N(C)CC2CCCN(CCc3ccc(OC)cc3)C2)o1 (stereo unspecified) | n | n | n | n | n
CCOc1ccc(C(=O)Nc2cc(C)ccn2)cc1 | -65 | n | u | u | n
CCOC(=O)N1CCN(C(=O)Nc2ccc3nc(-c4ccccn4)c(-c4ccccn4)nc3c2)CC1 | n | x | n | n | n
Nc1c(N(Cc2ccco2)C(=O)c2ccc(Cl)cc2)c(=O)[nH]c(=O)n1Cc1ccccc1 | -71 | n | n | x | n
Cc1cc(C2=NNC(=NC3CC3)SC2)c(C)n1-c1ccccc1 | -77 | n | n | u | n
COc1cc2c(c(OC)c1OC)-c1ccc(NC(=O)c3ccc(F)cc3)c(=O)cc1[C@@H](NC(C)=O)CC2 | n | n | n | n | u
COC(=O)c1c(-c2cccs2)csc1NC(=O)c1cc(OC)c(OC)c(OC)c1 | n | n[7.34 µM] | n | x | n[7.34 µM]
Cc1ccccc1N(C(=O)CCC(=O)Nc1ccccn1)C(C(=O)NC(C)C)c1ccc(O)cc1 (stereo unspecified) | n | n | n | n | n
Cc1ccc2[nH]c(C(=O)N/N=C/c3ccccc3C(=O)O)c(-c3ccccc3)c2c1 | n | x | n | n | x
CC(OC(=O)c1ccccc1NS(=O)(=O)c1cccc(N)c1)C(=O)N(C)Cc1ccccc1 (stereo unspecified) | -72.1 | n | n | n | n
C1CCC(C(CC2CCCCN2)C2CCCCC2)CC1 (stereo unspecified) | -99! | 11µM | n | n | 13µM
CCc1ccc(NC(=O)c2ccc(F)c(S(=O)(=O)N3CCC(C)CC3)c2)cc1 | n | n | n | x | n
SMILES | HCMV inh | Vaccinia mCherry | TbPYK inhibitor | LmPK inh | VACV Venus inh
O=c1cc(N2CCN(c3cccc(Cl)c3)CC2)[nH]c(=O)n1C1CCCCC1 | -92.8 | x | n | n | u
CC(C)CCCCCCCCCCCCC(=O)NCC(=O)NC1C(O)C(O)C(Nc2ncnc3nc[nH]c23)OC1C(O)CO (stereo unspecified) | x | 39.8µM | n | x | 11.2µM
Cc1ccc(C2C(N)C(=O)N2c2ccc(C)cc2)cc1 (stereo unspecified) | n | x | n | n | x
COC(=O)[C@@H](Cc1ccccc1)N(Cc1ccccc1)S(=O)(=O)N(Cc1ccccc1)[C@H](Cc1ccccc1)C(=O)OC | -96.1 | n | n | x | n
CCN(CC)CC(O)COc1ccc2c(c1)OCO2 (stereo unspecified) | -98 | x | n | n | n
O=S(=O)(c1ccc(F)cc1)N1CCN=C1SCc1cccnc1 | -67.2 | n | n | n[11.5 µM] | n
Cc1ccc(NC(=O)NC(=O)CN2CCN(c3ccc(O)cc3)CC2)c(C)c1 | -80.7 | u | u | n | n
Cc1ccccc1C1C2=C(Nc3[nH]n(-c4ccccc4)c(=O)c31)c1ccccc1C2=O (stereo unspecified) | x | x | x | n | x
CCOc1ccc(-c2ccc(SC)nn2)cc1 | n | n | u | 5µM | n
COc1ccc(/C=C2\SC(=S)N(CCCC(=O)Nc3cccc(C(=O)O)c3)C2=O)cc1OC | n | x | n | n | x
CCOC(=O)c1c(-c2ccccc2)csc1NC(=O)c1nc(S(=O)(=O)CC)ncc1Cl | -98 | u | n | x | u

Screens: PubChem, National Center for Advancing Translational Sciences (NCATS)
